According to PubChem BioAssay AID1159580 (chemical genetic matrix, 2015):
The campaign covered roughly 5,500 compounds. About 2,000 (36%) were called active. Not shown: some 18% with an inconclusive outcome. No stated cut-off is given here; in the data, active means normalized growth mostly below about 0.91 (no sharp cut-off); inconclusive means no clear call, values can overlap the other calls; inactive means mostly above about 0.92. This is one part of the list.

Test: chemical genetic growth profiling, strain panel (AID 1159580);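 further: tested at 20 µM; growth read once vehicle control cultures reached saturation at 30 °C; 1 = growth at the plate median or of vehicle wells; lower values mean less growth of the strain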
Details: S. cerevisiae deletion strains, growth OD
[1] = locus YAL040C, strain CLN3, hits give low values
[2] = locus YCL061C, strain MRC1 (second series), hits give low values
[3] = locus YDR363W, strain ESC2, hits give low values
[4] = locus YER002W, strain NOP16, hits give low values
[5] = locus YJR075W, strain HOC1, hits give low values
[6] = locus YMR307W, strain GAS1, hits give low values
[7] = locus YNL153C, strain GIM3, hits give low values
[8] = locus YNL175C, strain NOP13, hits give low values
[9] = locus YNL197C, strain WHI3, hits give low values
[10] = locus YNL224C, strain SQS1, hits give low values
[11] = locus YNL322C, strain KRE1, hits give low values
[12] = locus YOR083W, strain WHI5 (second series), hits give low values
[13] = locus YAL013W, strain DEP1, hits give low values
[14] = locus YDR150W, strain NUM1, hits give low values
[15] = locus YPL055C, strain LGE1, hits give low values

Measured: normalized growth

CCCC(=O)NCCc1c2n(c3ccc(OC)cc13)CCCc1ccccc1-2
inactive: [1] 0.991 | [2] 1.01 | [3] 0.998 | [4] 0.996 | locus YGR078C, strain PAC10, hits give low values 1.01 | [5] 0.995 | [6] 1.01 | [7] 0.984 | [8] 0.99 | [9] 0.995 | [10] 0.984 | [11] 1.01 | [12] 0.972

CCCC(=O)NCCc1c2n(c3ccc(OC)cc13)Cc1ccccc1-2
inactive: [13] 0.986 | [1] 1.08 | [2] 1.01 | [14] 1 | [3] 0.993 | [4] 0.995 | locus YNL128W, strain TEP1, hits give low values 0.983 | [8] 0.964 | [9] 0.97 | [10] 0.963 | [11] 0.995 | [15] 1.01 | locus YPL241C, strain CIN2, hits give low values 1.01
active: [7] 0.754 | [12] 0.686

CC[C@H]1OC(=O)C[C@@H](O)[C@H](C)[C@@H](O[C@@H]2O[C@H](C)[C@@H](O[C@H]3C[C@@](C)(O)[C@@H](O)[C@H](C)O3)[C@H](N(C)C)[C@H]2O)[C@@H](CC=O)C[C@@H](C)C(=O)/C=C/C(C)=C/[C@@H]1CO[C@@H]1O[C@H](C)[C@@H](O)[C@@H](OC)[C@H]1OC
inactive: locus YAL021C, strain ccr4, hits give low values 1.01 | locus YAL026C, strain drs2, hits give low values 0.986 | locus YAL030W, strain snc1, hits give low values 0.997 | locus YBL061C, strain skt5, hits give low values 0.986 | locus YBR009C, strain hhf1, hits give low values 1 | locus YBR023C, strain chs3, hits give low values 0.988 | locus YBR171W, strain sec66, hits give low values 0.987 | locus YBR231C, strain swc5, hits give low values 0.989 | locus YBR279W, strain paf1, hits give low values 0.994 | locus YCL011C, strain gbp2, hits give low values 0.995 | locus YCL016C, strain dcc1, hits give low values 1 | locus YCL061C, strain MRC1, hits give low values 1.01 | locus YCL069W, strain vba3, hits give low values 0.992 | locus YCR088W, strain abp1, hits give low values 1 | locus YDL005C, strain med2, hits give low values 0.986 | locus YDL040C, strain nat1, hits give low values 0.99 | locus YDR001C, strain nth1, hits give low values 0.997 | locus YDR069C, strain doa4, hits give low values 0.995 | locus YDR137W, strain rgp1, hits give low values 1.03 | locus YDR159W, strain sac3, hits give low values 0.971 | locus YDR195W, strain ref2 0.975 | locus YDR297W, strain sur2, hits give low values 0.995 | locus YDR334W, strain swr1, hits give low values 0.994 | locus YDR335W, strain msn5, hits give low values 0.98 | locus YDR392W, strain spt3, hits give low values 1.02 | locus YEL003W, strain gim4, hits give low values 0.992 | locus YEL037C, strain rad23, hits give low values 0.99 | locus YEL061C, strain CIN8 (second series), hits give low values 0.992 | locus YER015W, strain faa2, hits give low values 0.99 | locus YER016W, strain bim1, hits give low values 0.991 | locus YER111C, strain swi4, hits give low values 0.98 | locus YER155C, strain BEM2 (second series), hits give low values 0.993 | locus YFR010W, strain ubp6, hits give low values 0.988 | locus YGL167C, strain pmr1, hits give low values 0.986 | locus YGL173C, strain kem1, hits give low values 0.986 | locus YGL227W, strain vid30, hits give low values 0.988 | locus YGL240W, strain doc1, hits give low values 0.992 | locus YGL253W, strain hxk2, hits give low values 0.98 | locus YHR013C, strain ard1, hits give low values 0.985 | locus YHR027C, strain rpn1, hits give low values 0.995 | locus YHR030C, strain SLT2, hits give low values 0.953 | locus YHR079C, strain IRE1, hits give low values 0.948 | locus YHR142W, strain chs7, hits give low values 0.965 | locus YJL092W, strain hpr5, hits give low values 0.986 | locus YJL095W, strain BCK1 (second series), hits give low values 0.991 | locus YJL095W, strain BCK1, hits give low values 0.962 | locus YJL115W, strain asf1, hits give low values 0.983 | locus YJL129C, strain trk1, hits give low values 0.971 | locus YJL154C, strain vps35, hits give low values 0.994 | locus YJL164C, strain tpk1, hits give low values 0.998 | locus YJL166W, strain qcr8, hits give low values 0.991 | locus YJL187C, strain SWE1, hits give low values 0.995 | locus YJR066W, strain TOR1, hits give low values 0.918 | locus YKL160W, strain elf1, hits give low values 0.993 | locus YKR026C, strain gcn3, hits give low values 0.991 | locus YKR091W, strain srl3, hits give low values 0.989 | locus YLL001W, strain dnm1, hits give low values 0.977 | locus YLL026W, hits give low values 0.995 | locus YLL041C, strain sdh2, hits give low values 0.992 | locus YLR027C, strain aat2, hits give low values 0.998 | locus YLR113W, strain HOG1, hits give low values 0.954 | locus YLR221C, strain rsa3, hits give low values 1 | locus YLR258W, strain gsy2, hits give low values 0.995 | locus YLR262C, strain YPT6 (second series), hits give low values 0.989 | locus YLR320W, strain mms22, hits give low values 0.994 | locus YLR342W, strain FKS1, hits give low values 0.984 | locus YLR357W, strain rsc2, hits give low values 0.994 | locus YLR370C, strain arc18, hits give low values 0.986 | locus YLR384C, strain iki3, hits give low values 0.991 | locus YML120C, strain ndi1, hits give low values 1 | locus YMR058W, strain fet3, hits give low values 1 | locus YMR125W, strain sto1, hits give low values 0.983 | locus YMR129W, hits give low values 0.997 | locus YMR205C, strain PFK2, hits give low values 0.986 | locus YMR231W, strain pep5, hits give low values 0.999 | locus YNL071W, strain lat1, hits give low values 0.993 | locus YNL183C, strain NPR1, hits give low values 0.922 | locus YNL209W, strain ssb2, hits give low values 0.993 | locus YNL248C, strain rpa49, hits give low values 0.988 | locus YNL322C, strain KRE1 (second series), hits give low values 0.985 | locus YNR049C, strain mso1, hits give low values 0.99 | locus YOR001W, strain rrp6, hits give low values 0.993 | locus YOR070C, strain gyp1, hits give low values 0.996 | locus YOR080W, strain dia2, hits give low values 0.977 | locus YOR083W, strain WHI5, hits give low values 0.997 | locus YOR106W, strain vam3, hits give low values 0.993 | locus YOR231W, strain MKK1, hits give low values 0.97 | locus YOR265W, strain rbl2, hits give low values 0.994 | locus YOR270C, strain vph1, hits give low values 0.895 | locus YOR290C, strain snf2, hits give low values 1.01 | locus YPL051W, strain arl3, hits give low values 1 | locus YPL078C, strain atp4, hits give low values 0.974 | locus YPL106C, strain sse1, hits give low values 1 | locus YPL240C, strain hsp82, hits give low values 1 | locus YPL256C, strain CLN2, hits give low values 0.955

C[C@H](NC(=O)/C(C#N)=C/c1ccc(O)c(O)c1)c1ccccc1
inactive: [13] 0.985 | [1] 1.04 | [2] 0.961 | [14] 0.936 | [3] 0.992 | [4] 0.985 | locus YGR229C, strain SMI1, hits give low values 0.93 | [5] 0.961 | locus YMR263W, strain SAP30, hits give low values 1 | [6] 1.02 | [7] 0.978 | [8] 0.991 | [9] 0.987 | [10] 1 | [12] 0.968 | [15] 0.924
